The text below walks through data of PubChem BioAssay (NCI).

Values joined by “and” are separate entries in the source; they are usually repeats but may differ in a detail not shown here. Identical values can stand only once. About 83,000 compounds went through this panel and 20% of them were active in at least one assay; those are over-represented in the sample as a whole.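 Cell lines were cultured in 96-well plates, exposed to a single compound concentration, and assessed for percent growth 48 hours later.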 Active and inactive are the calls of the source. Rule for the calls: active = growth percent below 10; inactive = the rest.

The assay concerns MDA-MB-468 breast. Briefly: NCI-60 one-dose screen, 48 h (100 = growth as untreated, 0 = no growth, -100 = all killed). Conditions: 10 µM unless noted.
As to `CC1(C)[C@@H](O[C@@H]2OC[C@@H](O[C@@H]3O[C@H](CO)[C@@H](O)[C@H](O)[C@H]3O[C@@H]3OC[C@@H](O)[C@H](O)[C@H]3O)[C@H](O)[C@H]2O[C@@H]2O[C@H](CO)[C@@H](O)[C@H](O)[C@H]2O)CC[C@]2(C)[C@H]3CC[C@]45OC[C@@]6(CC[C@](C)(C=O)C[C@H]64)[C@H](O)C[C@@]5(C)[C@]3(C)CC[C@@H]12`, the growth is -71.2% (active).
With `Cc1nc(/N=C(\N)NC(=O)Nc2cccc([N+](=O)[O-])c2)sc1C`, the growth was 11.6% (inactive).
As to `Cc1ccc(-c2nc(N3CCN(CC(=O)Nc4ccc(Cl)c(C(F)(F)F)c4)CC3)c3ccccc3n2)cc1`, the growth is 93.9% (inactive).
Turning to `Nc1nc(N)c2c(n1)NC(c1ccc(F)cc1)C1CCc3ccccc3C1=N2` (stereo not given), the growth is 5.4% (active).
For `COc1ccc(/C=C2\SC(=O)N(CN3CCN(c4cc5c(cc4F)c(=O)c(C(=O)O)cn5C4CC4)CC3)C2=O)cc1`, the growth was 108% (inactive).
Regarding `COc1cc(/C=C/C(=O)c2cc(OC)c(OC)c(OC)c2)ccc1Oc1nc(NCCO)nc(N2CCOCC2)n1`, the growth is -20.8% (active).
For the molecule `CCCCCCCCNC(C)C(O)c1ccc(SC(C)C)cc1` (stereo not given), the growth was 17.6% (inactive).
With `O=C1NC(=O)/C(=C\c2ccco2)S1`, the growth is 108% (inactive).
As for `O=c1[nH]c(CN2CCN(c3ccccc3)CC2)nc2c(Br)cc(Br)cc12`, the growth was 114% (inactive).
`CN(c1ncccc1CNc1nc(Nc2ccc3c(c2)CC(=O)N3)ncc1C(F)(F)F)S(C)(=O)=O`: the growth is -44.5% (active).
To `Cc1cccc(-n2c(C)nc3ccc(NC(=O)NCCCl)cc3c2=O)c1` belongs 92.7% (inactive).
As to `Cn1cnc2nc[nH]c2c1=S`, the growth was 107% (inactive).
On to `Cc1ccnc(Nc2ccc([N+](=O)[O-])c(NCCN3CCOCC3)n2)c1`, for which the growth was 26.3% (inactive).
The result for `Cc1ccc2c(c1)sc1nc(-c3c[nH]c4ccccc34)c(Nc3ccccc3)n12` reads 105% (inactive); that for `Cc1cc2c(C(C)C)c(O)c(O)c(/C=N/O)c2c(O)c1-c1c(C)cc2c(C(C)C)c(O)c(O)c(/C=N/O)c2c1O`, 20.9% (inactive); that for `CCCCCCNC(=O)Oc1ccc(/C(=C(/C)Cc2ccc(OC)cc2)c2ccc(OCCCN(C)C)cc2)cc1`, -17.3% (active).
Consider `CCN1CCN(Cc2ccc(C(=O)Nc3ccc(C)c(Oc4ccc(-c5[nH]nc6ncnc(N)c56)cc4)c3)cc2C(F)(F)F)CC1`, for which the growth is 118% (inactive).
For `COc1ccccc1Nc1nnc(COc2ccc(CNC(=O)CCCC/C=C/C(C)C)cc2OC)o1`, the growth was 99.7% (inactive).
Regarding `COc1cc(C(=C2O[C@@H]([C@H]3COC(C)(C)O3)[C@H]3OC(C)(C)O[C@@H]23)c2cc(OC)c(OC)c(OC)c2)cc(OC)c1OC`, the growth was 106% (inactive).
With `COc1ccc(-c2ccc(NC(=O)Nc3ccc(Cl)c(C(F)(F)F)c3)c(C)n2)cc1`, the growth is 38.5% (inactive).
With `CC(=O)c1c([Si](C)(C)C)c2cc(C#N)ccn2c1C(=O)c1ccc(Br)cc1`, the growth is 79.9% (inactive).
For the molecule `Cn1cc(C(=O)c2nc(-c3c[nH]c4ccc(Br)cc34)no2)c2cc(F)ccc21`, the growth was 108% (inactive).
`NCCNC(=O)c1cccc(COc2ccccc2NC(=O)c2cc(Br)c(Br)[nH]2)c1`: the growth was 85.1% (inactive).
As for `CCOC(=O)CC1CSC(N/N=C/c2ccc(F)c(Br)c2)=N1` (stereo not given), the growth was 116% (inactive).
`COc1ccc(/C(=C\c2cc(OC)c(OC)c(OC)c2)C(=O)N2CCCNCC2)cc1`: the growth is 98.1% (inactive).
Take `COc1ccc2c(O)c(/C=C3\N=Nc4nc(C)ccc43)oc2c1CC1CCNCC1`: the growth is 0.98% (active).
As for `O=C1c2c(c3c4cccnc4[nH]c3c3ccc4ccccc4c23)C(=O)N1CCO`, the growth was 57.6% (inactive).
The result for `CCC(=O)Oc1ccc(/C=N/NC(N)=S)nc1` reads 18.7% (inactive); that for `CC(Oc1ccc(C(=O)O)cc1C(F)(F)F)c1ccc(Oc2ccccc2)cn1` (stereo not given), 97.3% (inactive).
With `COc1cccc(NC2=CC(=O)C(C)=C(C)C2=O)c1`, the growth was 25.8% (inactive).
As to `CCC(O)c1ccccc1` (stereo not given), the growth was 108% (inactive) and 97.6% (inactive).
As for `Cc1ccc(C2CC(c3cccs3)=NN2c2ccc(S(N)(=O)=O)cc2)s1` (stereo not given), the growth was 16.3% (inactive).
For the molecule `CC1(C)C(=O)/C(=C\c2cccnc2)C[C@]2(C)[C@H]3CC[C@@H]4[C@H]5[C@H](C(=O)/C=C/c6cccnc6)CC[C@]5(C(=O)O)CC[C@@]4(C)[C@]3(C)CC[C@@H]12`, the growth is -46.4% [100 µM] (active).
As for `COc1cc(NC2=C(Cl)C(=O)c3nc(C)ccc3C2=O)cc(OC)c1`, the growth is -78.5% (active).
The result for `N#Cc1ncc(Br)c(NC2CCCCCC2)n1` reads 91.9% (inactive).
In the case of `CCCCCCCCCCCC[n+]1c(C)cc(N)c2ccccc21`, the growth is -34% (active).
For `O=[N+]([O-])c1cccc(-c2nc3sccn3c2-c2ccnc(NCCCNS(=O)(=O)c3cccc(F)c3)n2)c1`, the growth is -13.8% (active).
In the case of `O=C(Cc1ccccc1)NC(c1ccc(Cl)cc1)c1c(O)ccc2ccccc12` (stereo not given), the growth was 7.01% (active).
As to `COc1cc(C2CC(=O)Nc3c2cnn3Cc2ccco2)cc2c1OCCO2` (stereo not given), the growth was 73.8% (inactive).
Take `COc1ccccc1N=Nc1c(O)ccc2cc(S(=O)(=O)O)ccc12`: the growth is 111% (inactive).
